# Reference: the supplement of paper PMC12067093, “Discovery and optimisation of a covalent ligand for TRIM25 and its application to targeted protein ubiquitination” (Chemical Science, 2025)
# Targets with the largest changes are over-represented here; the source holds about 21,000 in all.
# Compound: Cc1cc(ccc1-c1ccccc1)C(=O)N1CCCN(CC1)C(=O)CCl [compound 10]
# Assay: probe-labelled cysteine peptide fold change vs DMSO (competition) (log2 fold change); higher = less target engagement (more negative = stronger competition)
# Details: 50 µM; THP-1; incubation time: 4 h
# 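Note: competitive profiling in live THP-1 cells: cysteine peptides tagged with an iodoacetamide desthiobiotin (IA-DTB) probe, intensity after compound treatment relative to DMSO-treated cells.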
# Chain of UniProt P10746 (P10746 whole entry, looked up): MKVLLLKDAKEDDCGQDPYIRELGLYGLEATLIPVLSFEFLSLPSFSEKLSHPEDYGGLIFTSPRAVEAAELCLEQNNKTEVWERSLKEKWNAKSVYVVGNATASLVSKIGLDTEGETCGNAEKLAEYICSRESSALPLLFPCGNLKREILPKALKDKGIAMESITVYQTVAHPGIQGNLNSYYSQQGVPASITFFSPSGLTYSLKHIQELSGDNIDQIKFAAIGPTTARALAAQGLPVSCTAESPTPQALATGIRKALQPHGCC
# Chain of UniProt Q8IWV8 (Q8IWV8 whole entry, looked up): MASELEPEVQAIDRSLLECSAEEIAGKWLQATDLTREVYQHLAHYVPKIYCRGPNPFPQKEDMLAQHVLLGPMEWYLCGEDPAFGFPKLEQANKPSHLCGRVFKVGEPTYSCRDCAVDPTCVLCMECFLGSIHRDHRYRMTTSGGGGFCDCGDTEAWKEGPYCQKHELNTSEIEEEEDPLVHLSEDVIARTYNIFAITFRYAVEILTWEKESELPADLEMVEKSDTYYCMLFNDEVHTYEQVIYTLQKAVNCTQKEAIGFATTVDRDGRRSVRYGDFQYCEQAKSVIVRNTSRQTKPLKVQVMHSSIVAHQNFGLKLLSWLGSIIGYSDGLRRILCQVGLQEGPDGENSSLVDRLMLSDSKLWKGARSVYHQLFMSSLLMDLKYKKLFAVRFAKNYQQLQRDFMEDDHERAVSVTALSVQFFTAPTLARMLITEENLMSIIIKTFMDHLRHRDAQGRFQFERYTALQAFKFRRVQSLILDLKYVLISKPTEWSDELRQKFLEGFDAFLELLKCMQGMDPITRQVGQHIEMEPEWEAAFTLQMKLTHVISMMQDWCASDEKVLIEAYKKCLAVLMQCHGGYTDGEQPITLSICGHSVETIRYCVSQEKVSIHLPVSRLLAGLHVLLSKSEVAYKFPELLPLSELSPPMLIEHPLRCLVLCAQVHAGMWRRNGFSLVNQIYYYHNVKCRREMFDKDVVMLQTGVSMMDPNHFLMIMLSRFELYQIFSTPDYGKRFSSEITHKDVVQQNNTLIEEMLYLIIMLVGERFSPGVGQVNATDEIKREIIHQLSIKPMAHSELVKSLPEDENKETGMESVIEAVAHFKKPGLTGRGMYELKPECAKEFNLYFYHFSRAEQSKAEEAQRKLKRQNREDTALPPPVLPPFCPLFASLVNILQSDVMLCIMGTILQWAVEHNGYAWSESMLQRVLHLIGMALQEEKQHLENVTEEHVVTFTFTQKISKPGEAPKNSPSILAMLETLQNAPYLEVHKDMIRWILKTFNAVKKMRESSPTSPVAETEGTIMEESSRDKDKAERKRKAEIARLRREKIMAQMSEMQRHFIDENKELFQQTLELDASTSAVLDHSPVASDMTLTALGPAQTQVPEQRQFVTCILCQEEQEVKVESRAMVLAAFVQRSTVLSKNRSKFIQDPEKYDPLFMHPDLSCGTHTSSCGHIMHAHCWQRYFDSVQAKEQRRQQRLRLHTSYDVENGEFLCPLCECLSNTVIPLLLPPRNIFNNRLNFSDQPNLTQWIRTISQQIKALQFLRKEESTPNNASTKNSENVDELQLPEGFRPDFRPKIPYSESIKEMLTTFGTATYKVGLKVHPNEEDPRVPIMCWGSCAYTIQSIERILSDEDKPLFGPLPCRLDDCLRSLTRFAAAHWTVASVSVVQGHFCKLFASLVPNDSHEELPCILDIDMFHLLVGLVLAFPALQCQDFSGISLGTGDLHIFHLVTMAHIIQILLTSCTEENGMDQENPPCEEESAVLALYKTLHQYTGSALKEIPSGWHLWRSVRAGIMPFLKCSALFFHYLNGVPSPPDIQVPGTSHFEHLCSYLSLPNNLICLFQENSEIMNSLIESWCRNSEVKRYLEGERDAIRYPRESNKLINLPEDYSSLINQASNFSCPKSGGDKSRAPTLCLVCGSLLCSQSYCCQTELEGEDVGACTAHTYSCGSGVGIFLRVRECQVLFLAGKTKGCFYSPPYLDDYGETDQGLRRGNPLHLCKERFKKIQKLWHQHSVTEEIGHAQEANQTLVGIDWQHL
# Chain of UniProt Q9H267 (Q9H267 whole entry, looked up): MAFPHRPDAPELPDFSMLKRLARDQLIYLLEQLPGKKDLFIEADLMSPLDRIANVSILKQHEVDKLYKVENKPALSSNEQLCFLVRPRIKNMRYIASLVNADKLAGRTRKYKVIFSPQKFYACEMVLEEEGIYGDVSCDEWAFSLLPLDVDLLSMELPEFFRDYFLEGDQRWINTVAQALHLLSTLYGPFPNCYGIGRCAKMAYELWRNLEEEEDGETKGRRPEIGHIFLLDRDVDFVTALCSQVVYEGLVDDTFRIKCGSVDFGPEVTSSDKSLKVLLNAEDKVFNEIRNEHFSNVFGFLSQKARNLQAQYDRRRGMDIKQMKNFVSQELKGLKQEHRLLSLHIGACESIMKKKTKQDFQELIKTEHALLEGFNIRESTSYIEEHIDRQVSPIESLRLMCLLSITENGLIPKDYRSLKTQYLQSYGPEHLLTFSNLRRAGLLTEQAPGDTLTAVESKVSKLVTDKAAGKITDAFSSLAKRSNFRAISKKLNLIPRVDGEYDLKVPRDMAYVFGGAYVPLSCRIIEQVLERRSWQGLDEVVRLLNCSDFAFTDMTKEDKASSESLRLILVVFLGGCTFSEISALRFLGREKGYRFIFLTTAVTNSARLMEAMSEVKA
# Chain of UniProt Q9UPN9 (Q9UPN9 whole entry, looked up): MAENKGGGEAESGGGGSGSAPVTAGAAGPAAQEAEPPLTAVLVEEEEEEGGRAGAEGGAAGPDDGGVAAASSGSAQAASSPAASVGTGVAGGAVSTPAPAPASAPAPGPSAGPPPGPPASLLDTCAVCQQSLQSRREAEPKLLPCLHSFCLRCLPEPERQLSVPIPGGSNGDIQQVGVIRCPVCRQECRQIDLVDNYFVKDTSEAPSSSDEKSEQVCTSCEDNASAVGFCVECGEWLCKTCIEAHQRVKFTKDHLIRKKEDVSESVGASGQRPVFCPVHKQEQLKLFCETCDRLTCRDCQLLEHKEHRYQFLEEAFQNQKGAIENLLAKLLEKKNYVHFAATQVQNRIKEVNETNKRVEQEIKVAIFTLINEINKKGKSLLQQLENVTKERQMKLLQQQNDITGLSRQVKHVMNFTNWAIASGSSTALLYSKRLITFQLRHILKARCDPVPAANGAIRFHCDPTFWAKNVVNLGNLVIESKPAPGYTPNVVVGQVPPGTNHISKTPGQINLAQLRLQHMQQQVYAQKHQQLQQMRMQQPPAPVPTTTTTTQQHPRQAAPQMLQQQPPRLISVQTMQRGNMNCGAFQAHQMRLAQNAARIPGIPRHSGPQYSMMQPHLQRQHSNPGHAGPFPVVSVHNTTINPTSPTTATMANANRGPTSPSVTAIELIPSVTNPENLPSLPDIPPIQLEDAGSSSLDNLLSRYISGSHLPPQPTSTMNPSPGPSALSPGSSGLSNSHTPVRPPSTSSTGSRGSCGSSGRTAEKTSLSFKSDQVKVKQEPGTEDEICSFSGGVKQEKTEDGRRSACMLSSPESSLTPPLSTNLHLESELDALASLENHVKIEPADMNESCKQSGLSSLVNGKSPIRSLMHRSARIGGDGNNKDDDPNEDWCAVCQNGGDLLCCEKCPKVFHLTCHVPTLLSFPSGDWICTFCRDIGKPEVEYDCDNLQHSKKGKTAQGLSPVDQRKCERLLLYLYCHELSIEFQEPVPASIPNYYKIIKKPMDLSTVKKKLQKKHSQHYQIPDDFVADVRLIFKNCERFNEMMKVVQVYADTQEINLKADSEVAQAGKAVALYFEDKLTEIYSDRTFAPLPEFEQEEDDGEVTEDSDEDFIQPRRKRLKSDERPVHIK
# Chain of UniProt Q2T9J0 (Q2T9J0 whole entry, looked up): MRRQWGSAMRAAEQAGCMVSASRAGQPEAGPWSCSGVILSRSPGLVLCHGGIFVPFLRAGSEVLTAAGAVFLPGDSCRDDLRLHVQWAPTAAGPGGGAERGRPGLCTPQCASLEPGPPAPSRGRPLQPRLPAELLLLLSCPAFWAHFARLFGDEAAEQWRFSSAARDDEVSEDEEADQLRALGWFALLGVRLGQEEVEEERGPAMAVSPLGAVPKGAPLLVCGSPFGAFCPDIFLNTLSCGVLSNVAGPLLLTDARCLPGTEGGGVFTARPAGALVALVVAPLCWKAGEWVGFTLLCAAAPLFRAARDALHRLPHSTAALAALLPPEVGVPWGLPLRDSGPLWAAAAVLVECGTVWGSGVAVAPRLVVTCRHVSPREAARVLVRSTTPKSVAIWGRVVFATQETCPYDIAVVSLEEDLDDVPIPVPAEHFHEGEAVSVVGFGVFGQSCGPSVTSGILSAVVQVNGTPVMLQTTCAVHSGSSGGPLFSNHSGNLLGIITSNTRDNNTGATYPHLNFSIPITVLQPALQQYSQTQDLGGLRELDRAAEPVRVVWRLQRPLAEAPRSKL
# Chain of UniProt Q8TBC4 (Q8TBC4 whole entry, looked up): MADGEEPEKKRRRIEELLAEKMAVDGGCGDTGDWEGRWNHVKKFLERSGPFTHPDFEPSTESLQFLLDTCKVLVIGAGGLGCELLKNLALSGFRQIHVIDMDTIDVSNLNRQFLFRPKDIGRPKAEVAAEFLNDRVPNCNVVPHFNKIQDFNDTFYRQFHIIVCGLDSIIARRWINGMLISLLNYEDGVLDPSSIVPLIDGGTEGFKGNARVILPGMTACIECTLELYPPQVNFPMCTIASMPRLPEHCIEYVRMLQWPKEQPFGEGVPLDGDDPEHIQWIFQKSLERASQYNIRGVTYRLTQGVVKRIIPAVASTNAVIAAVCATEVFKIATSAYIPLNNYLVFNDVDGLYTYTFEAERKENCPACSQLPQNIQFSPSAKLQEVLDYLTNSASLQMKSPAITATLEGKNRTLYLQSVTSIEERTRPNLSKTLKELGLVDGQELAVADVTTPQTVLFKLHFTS
# Chain of UniProt Q9GZX9 (Q9GZX9 whole entry, looked up): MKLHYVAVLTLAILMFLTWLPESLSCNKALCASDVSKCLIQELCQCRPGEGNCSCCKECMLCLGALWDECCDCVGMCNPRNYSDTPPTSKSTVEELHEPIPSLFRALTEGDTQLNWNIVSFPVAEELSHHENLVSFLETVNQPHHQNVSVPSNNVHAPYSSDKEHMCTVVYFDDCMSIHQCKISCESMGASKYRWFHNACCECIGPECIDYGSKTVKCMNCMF
row,Target,probe-labelled cysteine peptide fold change
1,USP9X_Q93008_1061_AICLDHAK (UniProt Q93008),0.565
2,UBR2_Q8IWV8_1360_ILSDEDKPLFGPLPCR (UniProt Q8IWV8),-0.412
3,TRNT1_Q96Q11_373_YQGEHCLLK (UniProt Q96Q11),-1.54
4,UBA3_Q8TBC4_28_MAVDGGCGDTGDWEGR (UniProt Q8TBC4),-0.0349
5,TXN_P10599_32_LVVVDFSATWCGPCK (UniProt P10599),-0.638
6,TTC39C_Q8N584_517_AVKDELCR (UniProt Q8N584),-0.291
7,TTC1_Q99614_178_EMAINDCSK (UniProt Q99614),-0.13
8,TRIP6_Q15654_339+342_CATCSQPILDR (UniProt Q15654),-0.28
9,UBR4_Q5T4S7_2618+2619_QLEGDCCSFITQLVNHFWK (UniProt Q5T4S7),-1.45
10,UROS_P10746_119_IGLDTEGETCGNAEK (UniProt P10746),-0.0029
11,UBAP1_Q9NZ09_243_ATLDFKPLHKPNGFITLPQLGNCEK (UniProt Q9NZ09),-1.36
12,TRIM13_O60858_106_GHLGQPLNIFCLTDMQLICGICATR (UniProt O60858),-0.215
13,UBR7_Q8N806_137_YNDNFFGLYCICK (UniProt Q8N806),-0.0777
14,TRIM59_Q8IWR1_208_SFLTALCDVGNLINQEYTPQIER<|>IFT80_Q9P2H3-3_208_SFLTALCDVGNLINQEYTPQIER (UniProt Q9P2H3+Q8IWR1),-0.00617
15,UVRAG_Q9P2Y5_186_TILLQVDQNCVR (UniProt Q9P2Y5),-0.0238
16,TRAPPC9_Q96Q05_317_NCLSPEDIIDK (UniProt Q96Q05),0.213
17,TRANK1_O15050_1930_QHGCLLEAAR (UniProt O15050),-0.106
18,VTA1_Q9NP79_87_QLGDNEAITQEIVGCAHLENYALK (UniProt Q9NP79),0.136
19,VPS26B_Q4G0F5_334_TPSQLSDNNCRQ (UniProt Q4G0F5),-0.321

row,Target,probe-labelled cysteine peptide fold change
1,VAV3_Q9UKW4_187_CPENDIR (UniProt Q9UKW4),-0.136
2,TRAP1_Q12931_527_KDTEVLFCFEQFDELTLLHLR (UniProt Q12931),0.314
3,TRPM7_Q96QT4_1411_FFVSTPSQPSCK (UniProt Q96QT4),-0.544
4,TUBA4A_P68366_4_MRECISVHVGQAGVQMGNACWELYCLEHGIQPDGQMPSDK (UniProt P68366),-0.408
5,TPP1_O14773_365_GLTLLFASGDSGAGCWSVSGR (UniProt O14773),0.0356
6,UHRF2_Q96PU4_42_VWALFDVRPECQR (UniProt Q96PU4),0.118
7,TRIM33_Q9UPN9_276_KKEDVSESVGASGQRPVFCPVHK (UniProt Q9UPN9),-0.148
8,TXNDC5_Q8NBS9_350+353_FYAPWCGHCK (UniProt Q8NBS9),-1.05
9,VPS33B_Q9H267_259_CGSVDFGPEVTSSDK (UniProt Q9H267),0.293
10,TTLL12_Q14166_126_ESGLQAAHPNSIFLIDHAWTCR (UniProt Q14166),0.0514
11,TYSND1_Q2T9J0_17_AAEQAGCMVSASR (UniProt Q2T9J0),0.0758
12,TRMT10C_Q7L0Y3_78_SSVQEECVSTISSSKDEDPLAATR (UniProt Q7L0Y3),-0.518
13,UHRF1BP1L_A0JNW5_398_NGWANELLHEFECNVEMLK (UniProt A0JNW5),-0.158
14,TRIM59_Q8IWR1_10+13_MHNFEEELTCPICYSIFEDPR<|>IFT80_Q9P2H3-3_10+13_MHNFEEELTCPICYSIFEDPR (UniProt Q9P2H3+Q8IWR1),-1.63
15,TXNRD2_Q9NNW7_523_SGLDPTVTGCUG (UniProt Q9NNW7),-2.15
16,TRIM25_Q14258_110_ASAPSPNAQVACDHCLK (UniProt Q14258),-0.283
17,VPS37A_Q8NEZ2_375_TICHCR (UniProt Q8NEZ2),1.08
18,TRMT1_Q9NXH9_621_GDQCCYSHSPPTPR (UniProt Q9NXH9),-0.0659
19,TWSG1_Q9GZX9_185_ISCESMGASK (UniProt Q9GZX9),-0.0863
